About 83,000 compounds went through this panel and 20% of them were active in at least one assay; those are over-represented in the sample as a whole.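 Single-concentration screen, 48 h exposure, 96-well plates. Endpoint: percent growth. Below 10 = active.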 Activity calls are given as the source filed them.

The test relates to OVCAR-8 ovarian. In words: NCI-60 one-dose screen, 48 h (100 = growth as untreated, 0 = no growth, -100 = all killed). The conditions noted are these: 10 µM unless noted. On the procedure: Growth inhibition of the OVCAR-8 human tumor cell line is measured as a screen for anti-cancer activity. Cells are grown in 96 well plates and exposed to the test compound for 48 hours. Compounds are tested at a single concentration, which is 10^-5 M for most compounds. The reported endpoint is percent growth (GI% or GIPRCNT), where numbers from 0 - 100% represent growth inhibition, and numbers from -100% - 0 represent cell death. For example, a value of 40 represents 60% growth inhibition. A value of 0 means no net growth occurred over the course of the experiment. A value of -40 indicates 40% of cells at the beginning of the experiment died by the end of the experiment. A value of -100 means all cells are dead at the end of the experiment.
NCI-60 Human Tumor Cell Lines Screen was performed using the standard one-dose NCI protocol, which is described in more detail at https://dtp.cancer.gov/discovery_development/nci-60/default.htm.
Compounds with GIPRCNT values below 10 were considered active. Activity score was based on GIPRCNT using the following formula: […]
Score is 0 for GIPRCNT values of 100 or above, 50 for GIPRCNT values of 0, and 100 for GIPRCNT values of -100.
For the compound `O=C(Oc1ccccc1[N+](=O)[O-])C1CCCN1C(=O)OCc1ccccc1` (stereo not given), the growth is 97.5% (inactive).
The same measure for `C/C=C(\C)C(C(=O)NC1CCCCC1)N(C(=O)C1CCc2cc(F)ccc2O1)c1ccc(Cl)cc1` (stereo not given): 98.3% (inactive); for `CCN(CC)CCCC(C)Nc1c2ccc(Cl)cc2nc2cc(OC)c(OC)cc12` (stereo not given): 14.1% (inactive); for `COc1ccc(-c2cc3c(OC)c(OC)c(OC)cc3oc2=O)cc1`: 67% (inactive).
Under `C/C(=N/NC(=S)Nc1ccccc1)c1nc2ccc(Cl)cc2[nH]1` stands -39.8% (active).
`CC(=O)Nc1ccc(/C=C/C(=O)c2ccccc2)cc1`: the growth is 98.4% (inactive).
Take `O=C(O)c1nc(-c2ccccc2)oc1N1CCOCC1`: the growth was 98.4% (inactive).
Under `O=c1[nH]c2ccc(Br)cc2c2c1C(c1ccc(Cl)cc1)c1c(ncn3nc(-c4ccco4)nc13)O2` (stereo not given) stands 79.3% (inactive).
Under `ClC(Cl)c1nc(-c2ccccc2)nc2cc(-c3ccccc3)nn12` stands 81.3% (inactive).
Regarding `S=C(S)NCCc1c[nH]c2ccccc12`, the growth was 95.9% (inactive).
For `CCOC(=O)c1ccc2c(c1)nc(-c1ccc(OCc3ccccc3)c(OC)c1)n2-c1cc(C(C)(C)C)[nH]n1`, the growth was 99.7% (inactive).
As for `COc1cccc(-c2cc3c(O)cc(C#N)cc3[nH]2)c1`, the growth is 106% (inactive).
Under `COc1ccc(/C(C#N)=C/c2cc(OC)c(OC)c(OC)c2)cc1` stands 57.4% (inactive); under `C/C=C/C1=CN2C(=O)c3cc(OC4OC(C)C(NC)C(C)(O)C4O)c(C)cc3N=C[C@@H]2C1` (stereo not given in full), 12.2% (inactive); under `CN1C(=O)N(C)C2C1NN=c1s/c(=C\C=C\c3ccccc3)c(=O)n12` (stereo not given), 79.7% (inactive).
In the case of `C=C(C)[C@@H]1CC[C@]2(C(=O)O)CC[C@]3(C)[C@H](CC[C@@H]4[C@@]5(C)C[C@@H](CC#Cc6ccc(C(F)(F)F)cc6)[C@H](O)C(C)(C)[C@@H]5CC[C@]43C)[C@@H]12`, the growth was 3.74% (active).
The same measure for `Cc1ccc(Nc2nnc(-c3ccc(Cl)cc3)o2)c(C)c1`: 95% (inactive); for `COc1ccc(C(=O)N2NC(=O)/C(=C/c3ccc(F)cc3)N=C2c2ccccc2)cc1`: 97.4% (inactive).
Under `O=C(NCCNc1nccc(-n2ccc3cccnc32)n1)c1ccc(C(F)(F)F)cc1` stands 103% (inactive).
The same measure for `O=C(/C=C/c1ccccc1)c1cccc(O)c1`: 86.5% (inactive); for `CCOC(=O)CN1/C(=N/c2sc3c(c2C(=O)OCC)CCN(C(=O)OCC)C3)SC(=O)/C1=C\C(=O)OC`: 75.2% (inactive).
In the case of `Oc1ccccc1/C=N/NC(=S)NC1CC2C=CC1C2` (stereo not given), the growth is 84.3% (inactive).
Consider `COc1cc(/C=C/C(=O)N2CCN(C(=O)/C=C/c3cc(OC)c(OC)c(OC)c3)CC2)cc(OC)c1OC`, for which the growth is 96.4% (inactive).
Under `CCN1CCN(c2nc(NNC(=O)c3ccccc3)nc(N3CCN(C(c4ccccc4)c4ccccc4)CC3)n2)CC1` stands 74.3% (inactive); under `COc1ccc(-c2ccc(C)n2-c2ccc(-c3nc4ccccc4s3)cc2)cc1`, 95.8% (inactive).
The same measure for `CC(=O)c1cc2c(N)c(C(=O)Nc3cccc4c3OCCO4)sc2nc1C`: 106% (inactive); for `COc1ccc(C2=Nn3c(nnc3-n3nc(C)cc3C)SC2)cc1`: 17.6% (inactive).
As to `O=C1CCCCC1(c1ccccc1)c1ccccc1`, the growth was 110% (inactive).
The same measure for `O=C(Nc1ccc2c(c1)OCCO2)C(=O)c1c[nH]c2ccccc12`: 53.5% (inactive); for `O=C(Nc1cccc(-n2cc(-c3ccncc3)c(-c3ccc(Cl)c(O)c3)n2)c1)Nc1ccc(Cl)c(Cl)c1`: 11.7% (inactive); for `Cc1ccc(S(=O)(=O)C2=C3C(=C(c4ccccc4)c4ccccc43)CN(S(=O)(=O)c3ccc(C)cc3)C2)cc1`: 21.8% (inactive).
The same measure for `COc1ccc(-c2nc3sc(-c4cc(OC)c(OC)c(OC)c4)nn3c2/C=C2/C(=O)Nc3ccc(F)cc32)cc1`: 21.9% (inactive); for `CCCCCCCCCCCCCCCCNC(=O)OC(C)C`: 63.8% (inactive); for `O=C1c2c(c3c4ccccc4n(CCCCCCBr)c3c3[nH]c4ccccc4c23)C(=O)N1O`: 0.342% (active).
As for `O=C1/C(=C/c2ccc([N+](=O)[O-])cc2)CN(C(=O)CCN2CCC(=NO)CC2)C/C1=C\c1ccc([N+](=O)[O-])cc1`, the growth is 6.6% (active).
Turning to `O=C1/C(=C/c2ccccc2)Oc2ccc(O)c(I)c21`, the growth was 96.7% (inactive).
`C=C1C(=O)O[C@@H]2[C@@H]3O[C@@](C)(CC/C=C(\C)CCC[C@@H]2C)[C@H](O)C[C@@H]13`: the growth was 35% (inactive).
Turning to `COc1ccc(Nc2[nH]n3c(=O)cc(-c4ccccc4)nc3c2C(=O)Nc2ccc(C)cc2)c(OC)c1`, the growth is 79.4% (inactive).
Turning to `N=c1ccc2nc3ccc(N)cc3sc-2c1`, the growth was 13.5% (inactive).
Under `CCN(CC)c1ccc(N=O)cc1` stands 55.4% (inactive).

The record behind these values is PubChem BioAssay (NCI).
